Source: PubChem BioAssay AID1259372 (The Scripps Research Institute Molecular Screening Center, 2018)
Out of some 4,700 compounds screened, about 760 (16%) were called active. Only a sample is shown. Unmarked numbers belong to inactive results.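 How the source made its calls: active means inhibition above a cutoff derived from the DMSO control wells (cut at about 28% in these data); inactive means the rest.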

biological target: Microphthalmia-associated transcription factor (Homo sapiens) (UniProt O75030); experiment: blockers of human MITF dimerization – biochemical, AlphaScreen, triplicate, confirmation (AID 1259372); details: AlphaScreen MITF homodimerization, biotin/His-MITF beads; at 2.6 µM; active compounds read high
Sequence (O75030 whole entry, looked up): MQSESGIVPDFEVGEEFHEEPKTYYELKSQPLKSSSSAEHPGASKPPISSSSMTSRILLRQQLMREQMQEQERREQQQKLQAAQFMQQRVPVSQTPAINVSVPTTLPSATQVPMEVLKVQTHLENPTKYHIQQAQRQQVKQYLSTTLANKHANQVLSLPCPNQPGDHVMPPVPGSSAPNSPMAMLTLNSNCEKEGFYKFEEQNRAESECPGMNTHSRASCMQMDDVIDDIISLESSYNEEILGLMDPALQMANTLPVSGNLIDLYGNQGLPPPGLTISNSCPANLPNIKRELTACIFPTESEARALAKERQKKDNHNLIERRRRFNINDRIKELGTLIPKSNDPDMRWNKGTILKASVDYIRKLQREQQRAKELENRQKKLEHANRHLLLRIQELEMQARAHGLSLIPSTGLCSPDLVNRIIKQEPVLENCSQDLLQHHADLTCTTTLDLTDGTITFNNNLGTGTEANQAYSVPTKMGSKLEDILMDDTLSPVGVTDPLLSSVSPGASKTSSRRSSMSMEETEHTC

Going from O=C(C1CCN(Cc2nc3ccccc3[nH]2)CC1)N1CCN(c2ccccn2)CC1 to O=C(c1cccs1)N1CCC(N2CCN(Cc3ccccc3)CC2)CC1, the inhibition rises from 0.24% to 1.58%.

First: COc1ccc(OC)c(CN2CCN(Cc3ccccc3OC)CC2)c1
Second: COc1ccc(CN2CCN(Cc3ccccc3OC)CC2)cc1Br
The inhibition of the first is higher: 10.6% for the first, 5.52% for the second.

Going from C=CCNCCOCCOc1cc(C)ccc1C(C)(C)C to CC(C)(C)NCCOCCOc1ccc(Cl)c(Cl)c1, the inhibition falls from 7.1% to 4.77%.

Going from Cc1cnc(NCc2ccc3c(c2)OCO3)nc1Nc1ccccc1 to O=C(Nc1ccc2c(c1)OCO2)C(c1ccccc1)N(Cc1ccccc1)Cc1ccccc1 (configuration not stated), the inhibition falls from -0.48% to -3.96%.

First: c1cc2c(cc1CN1CCN(C3CCCCC3)CC1)OCO2
Second: c1cc2c(cc1CN1CCN(C3CCCC3)CC1)OCO2
The inhibition of the first is lower: -2.28% for the first, -0.1% for the second.

Going from Cc1cccc(CSc2n[nH]c(=O)[nH]c2=O)c1 to CS(=O)(=O)N1CCN(Cc2cccc(Cl)c2)CC1, the inhibition rises from -2.69% to -2.19%.

Going from COc1cc(OC)c(OC)cc1CN1CCN(Cc2ccc(F)cc2)CC1 to COc1cc(CN2CCN(Cc3ccc(C)cc3)CC2)c([N+](=O)[O-])cc1OC, the inhibition rises from -1.09% to 6.72%.

Going from Cc1nnc(N2CCC(Cc3ccccc3)CC2)c2ccccc12 to c1ccc(-c2ccccc2OCCNCCN2CCOCC2)cc1, the inhibition rises from 2.32% to 16.9%.

First: COc1ccc(CNCC2CN(CC(C)C)CCO2)cc1 (configuration not stated)
Second: Cc1cc(OCCN2CCN(C)CC2)ccc1C(C)C
The inhibition of the first is higher: 10% for the first, -2.72% for the second.

Compared with CCN1CCN(CCOCCOc2ccc([N+](=O)[O-])cc2)CC1, CN1CCN(CCOCCOc2ccccc2Cl)CC1 is higher in inhibition: 3.04% for the first, 6.9% for the second.

First: O=C(O)CCCCCNC(=O)/C(=C\c1ccco1)NC(=O)c1ccccc1
Second: Cc1ccc(NC(=O)CNCCCSc2ccccc2)cc1C
The inhibition of the first is higher: 25.9% for the first, 14.7% for the second.

First: O=[N+]([O-])c1ccccc1CN1CCN(Cc2ccccc2C(F)(F)F)CC1
Second: COc1ccc(CN2CCN(Cc3ccccc3C(F)(F)F)CC2)cc1OC
The inhibition of the first is lower: 3.85% for the first, 24.4% for the second.

Compared with COC(=O)C1(C)NC(c2ccc(C)cc2)C2C(=O)N(c3ccc(F)cc3)C(=O)C21 (configuration not stated), CC(=O)c1ccc(NC(=O)C(C)NCc2ccc(C)cc2)cc1 (configuration not stated) is lower in inhibition: 11.8% for the first, 3.11% for the second.

Compared with Cc1nc(NC2CC2)cc(-c2ccc(F)cc2)n1, Cn1c(-c2ccc(F)cc2)cnc1NCc1cccnc1 is lower in inhibition: 12% for the first, -19.5% for the second.

Compared with CCOc1ccc(CN2CCN(C(=O)c3cccc(Cl)c3)CC2)cc1, O=C(c1cccc(Cl)c1)N1CCN(Cc2cccnc2)CC1 is higher in inhibition: -0.91% for the first, 16.8% for the second.

Going from CC(C)c1ccc(C2/C(=C(/O)c3ccccc3)C(=O)C(=O)N2CCN(C)C)cc1 (configuration not stated) to O=C1c2ccccc2C(O)N1Cc1ccccc1Cl (configuration not stated), the inhibition falls from 4.9% to -9.08%.

First: CCCCCOc1ccc(OC(=O)c2ccc(-c3ccc(CCC)cn3)cc2)cc1
Second: COc1ccc(OCCn2ccnc2C)cc1
The inhibition of the first is higher: 4.5% for the first, -1.1% for the second.

Going from COc1ccc(Br)cc1CN1CCN(CCOCCO)CC1 to OCCOCCN1CCN(Cc2ccc(Cl)cc2)CC1, the inhibition rises from -4.85% to 1.57%.

Compared with O=S(=O)(c1ccc(Br)cc1Cl)N1CCN(CCc2ccncc2)CC1, Cc1ccc(CN2CCN(Cc3ccncc3)CC2)cc1 is higher in inhibition: 11.6% for the first, 15.2% for the second.

First: CCN(CC)CC(=O)Nc1c2c(nc3ccccc13)N(c1cccc(C)c1)CC2
Second: CN(CCc1ccccn1)CC(=O)N1CCc2ccccc21
The inhibition of the first is lower: -3.54% for the first, 12.3% for the second.

Going from c1ccc(CCCCNc2nccc(Nc3ccncn3)n2)cc1 to c1ccc(Oc2cccc(OCCCCn3cncn3)c2)cc1, the inhibition falls from -1.64% to -15.6%.

First: CN(C)CC(C)(C)CNCc1nnc(-c2ccccc2)o1
Second: COc1ccc(COCC(O)CNCC(C)(C)CN(C)C)cc1OC (configuration not stated)
The inhibition of the first is lower: -4.13% for the first, 3.01% for the second.

Compared with COc1ccc(CN2CCN(Cc3cccnc3)CC2)cc1OCc1ccccc1, CCCS(=O)(=O)N1CCN(Cc2ccc(OC)c(OCc3ccccc3)c2)CC1 is lower in inhibition: 3.98% for the first, -0.41% for the second.

Compared with CCCCCCOC(=O)c1cc(C(=O)OCCCCCC)c(C)nc1C, CCCn1c(C)cc(-c2csc(NC(=O)Cc3ccsc3)n2)c1C is higher in inhibition: -4.67% for the first, 21.7% for the second.

First: COc1cccc(C(=O)N2CCN(Cc3cc(OC)c(OC)cc3OC)CC2)c1
Second: COc1cc(CN2CCN(Cc3cc(OC)c(OC)cc3OC)CC2)cc(OC)c1
The inhibition of the first is lower: 0.86% for the first, 7.67% for the second.

First: COC(=O)c1cccc(NS(=O)(=O)c2ccc3ccccc3c2)c1C
Second: Cn1c(=NC(=O)COc2ccccc2)sc2cc(S(C)(=O)=O)ccc21
The inhibition of the first is lower: 1.98% for the first, 4.53% for the second.

First: Clc1ccc(CN2CCN(CC3CC=CCC3)CC2)cc1 (configuration not stated)
Second: COc1cc(CN2CCN(Cc3ccc(Cl)cc3)CC2)c([N+](=O)[O-])cc1OC
The inhibition of the first is lower: -2.27% for the first, 5.78% for the second.

Compared with CCOc1cc(CN2CCN(Cc3ccccn3)CC2)ccc1OC, COc1cc(CN2CCN(Cc3ccc(OC)c(OC)c3)CC2)cc(OC)c1 is lower in inhibition: 13.2% for the first, 4.54% for the second.

Going from CCN1CCN(CCCOc2ccc(C(C)=O)cc2OC)CC1 to CCN1CCN(CCCCOc2ccccc2F)CC1, the inhibition rises from 1.36% to 6.76%.

Compared with COc1cc(CN(CCN(C)C)Cc2ccccc2)cc(OC)c1, COc1cc(CN2CCN(Cc3ccccc3Br)CC2)cc(OC)c1 is lower in inhibition: 15.3% for the first, 9.11% for the second.

Compared with Cc1cc(C(C)(C)C)ccc1OCCN1CCNCC1, Cc1ccc(C(C)C)c(OCCN2CCNCC2)c1 is lower in inhibition: -3.14% for the first, -8.7% for the second.

First: COc1cccc(CN2CCN(C(=O)c3ccccc3F)CC2)c1
Second: COc1cccc(OC)c1C(=O)N1CCN(Cc2cccnc2)CC1
The inhibition of the first is higher: -1.9% for the first, -5.41% for the second.

Compared with O=C1NC(c2ccccc2[N+](=O)[O-])C(C(=O)c2cccs2)C(O)(C(F)(F)F)N1 (configuration not stated), CC1CCN(S(=O)(=O)c2ccc(Cl)c(C(=O)Nc3ccccc3[N+](=O)[O-])c2)CC1 is higher in inhibition: 4.8% for the first, 16.1% for the second.

Compared with N#C/C(=C/c1ccc(-c2ccc3c(c2)C(=O)NC3=O)o1)C(=O)O, CC1(C)CC(=O)C2=C(C1)Nc1ccccc1N(C(=O)Cc1ccccc1)C2c1ccc(-c2ccc([N+](=O)[O-])cc2)o1 (configuration not stated) is higher in inhibition: 6.58% for the first, 12.3% for the second.

First: Cc1ccc(C)c(OCCN2CCOCC2)c1C
Second: O=[N+]([O-])c1ccc(OCc2nnc(SCCN3CCOCC3)n2-c2ccccc2)cc1
The inhibition of the first is higher: 15.2% for the first, 2.94% for the second.

Compared with COCc1nc2ccccc2n1CCc1noc(-c2ccco2)n1, COC(=O)CSc1nc(C2CC2)nc2ccccc12 is lower in inhibition: 6.8% for the first, 5.56% for the second.

Going from C1=CC2CC1CC2CN1CCN(Cc2c[nH]c3ccccc23)CC1 (configuration not stated) to COc1cccc(CN2CCN(C/C=C/c3ccccc3)CC2)c1OC, the inhibition rises from -0.81% to 2.33%.

First: COc1cccc(/C=C(\C#N)c2nc3ccccc3[nH]2)c1OCc1ccc(Cl)cc1Cl
Second: COc1cc2nc(-c3cccc(C(C)=O)c3)nc(N)c2cc1OC
The inhibition of the first is higher: 0.99% for the first, -8.94% for the second.

Going from CC1CN(CCOc2ccccc2[N+](=O)[O-])CC(C)O1 (configuration not stated) to CC1CCCC(N2CCN(Cc3ccccc3Cl)CC2)C1 (configuration not stated), the inhibition falls from 6.95% to -6.77%.

Going from COc1ccc(NC(=O)CN2CCN(C)CC2)c(OC)c1 to CC(=O)N1CCN(CC(=O)Nc2ccc(C)c(F)c2)CC1, the inhibition falls from 13% to -10.5%.

Compared with Clc1cccc(CN2CCN(C3CCCC3)CC2)c1, O=C(c1ccccc1)N1CCN(C2CCCC2)CC1 is lower in inhibition: 12.9% for the first, -3.05% for the second.

First: Brc1cccc(CN2CCN(Cc3cccnc3)CC2)c1
Second: COc1cccc(CN2CCN(CCCc3ccccc3)CC2CCO)c1 (configuration not stated)
The inhibition of the first is higher: 5.44% for the first, -0.58% for the second.

Going from COc1ccc(-c2nc(Nc3cc(OC)c(OC)c(OC)c3)c3[nH]cnc3n2)cc1 to COc1cc(CN2CCN(C(=O)C(c3ccccc3)c3ccccc3)CC2)cc(OC)c1OC, the inhibition falls from 14% to 5.49%.

Compared with CCN1CCN(CC(O)COc2cccc(C(=O)OC)c2)CC1 (configuration not stated), O=C(CNCc1cccnc1)Nc1ccc(C(=O)N2CCCCC2)cc1 is higher in inhibition: -4.86% for the first, 7.91% for the second.

Compared with Cc1cc(NC(=O)/C=C/C(=O)N(CC(=O)NC2CCCC2)c2ccc(F)cc2)no1, Cc1cc(S(=O)(=O)Nc2ccc3c(c2)OCCO3)ccc1-n1cnnn1 is lower in inhibition: 10.1% for the first, 5.76% for the second.

Going from CSc1ccc(CN2CCN(S(=O)(=O)c3ccc([N+](=O)[O-])cc3)CC2)cc1 to O=C(CCC(=O)OCc1ccc(Cl)cc1)Nc1ccc([N+](=O)[O-])cc1, the inhibition falls from 19.9% to 13.1%.

Compared with NS(=O)(=O)c1cccc(NC(=O)COc2ncnc3sc(-c4ccccc4)cc23)c1, C=CCn1c(SCC(=O)Nc2nc3ccccc3s2)nc(O)cc1=O is lower in inhibition: 13.3% for the first, -1.3% for the second.

Going from COc1ccc(C2C(C(C)=O)=C(C)N=C3SCC(=O)N32)c(OC)c1 (configuration not stated) to Cc1nc(NC(=O)c2cc(Br)ccc2Cl)sc1C, the inhibition rises from -3.48% to 11%.

Compared with Cn1c(=O)oc2cc(S(=O)(=O)N3CCC(C(=O)NC(C)(C)C)CC3)ccc21, CC(=O)N1CCN(C(=O)c2ccc(N3CC4CC(C3)c3cccc(=O)n3C4)c(NC(=O)c3cccnc3)c2)CC1 (configuration not stated) is higher in inhibition: -16.9% for the first, -11.6% for the second.

In the case of CSc1nnc(SCc2nc3sc(C(=O)O)c(C)c3c(=O)[nH]2)s1, the inhibition is reported as 14.3%.

For c1cc2c(cc1CNc1nc(Nc3ccc(N4CCOCC4)cc3)c3ncn(C4CCCCC4)c3n1)OCO2, the inhibition was 71.3% (active).
With O=C(O)CCCCC1SCC2NC(=O)NC21O (configuration not stated) the inhibition was 116% (active).
With NC(=O)COC(=O)/C=C/c1ccc(I)o1 the inhibition was 57.8% (active).
With CCOc1ccccc1N1CCN(Cc2cc(OC)c(O)c([N+](=O)[O-])c2)CC1 the inhibition was 32.4% (active).
With CCc1ccc(NC(=O)CS(=O)CC(=O)NCCCc2ccccc2)cc1 (configuration not stated) the inhibition was 44.5% (active).
With Nc1ccc(S(=O)(=O)O)c2cc(S(=O)(=O)O)cc(O)c12 the inhibition was 42.7% (active).
For COc1ccc2c(c1)CC(C(=O)Nc1ccc(-c3cn[nH]c3)cc1OCC(N)=O)CO2 (configuration not stated), the inhibition was 40.3% (active).
For COc1ccc2c(c1)CC(C(=O)Nc1ccc(-c3cn[nH]c3)cc1OCc1ccccc1)CO2 (configuration not stated), the inhibition was 56% (active).
O=C(c1ccc2c(c1)C(=O)N(Cc1cccnc1)C2=O)c1ccc2c(c1)C(=O)N(Cc1cccnc1)C2=O was tested, and the inhibition was 51.2% (active).
With O=C(Nc1ccc(-c2ccncc2)c(C(F)(F)F)c1)C1COc2ccccc2O1 (configuration not stated) the inhibition was 42.5% (active).
For CCNc1nc(NCC)nc(C(=O)O)n1, the inhibition was 54.9% (active).
For Cc1ccc(NC(=O)COC(=O)CCC(=O)Nc2sc3c(c2C(N)=O)CCC3)cc1F, the inhibition was 87.4% (active).
CCSc1ccccc1C(=O)N1CCN(c2ccc(-c3ccccn3)nn2)CC1 was tested, and the inhibition was 111% (active).
